We go through 65 molecules from PubChem BioAssay AID1578 (Sanford-Burnham Center for Chemical Genomics, 2009).

In all, about 290,000 compounds went through this assay and about 3,000 (1%) were called active. This excerpt belongs to a sample that is enriched for actives. Values without a mark were called inactive. Rule as the data show it: active = inhibition mostly above about 36% (no sharp cut-off); inactive = mostly below about 34%.

A short description of the assay: inhibition of NOD1-driven NF-kB reporter – cell-based, luminescence, uHTS, primary screen (AID 1578).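 Also: HEK-293T reporter cells stimulated with the NOD1 agonist gamma-tri-DAP.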 The settings on record: NOD1-driven NF-kB luciferase reporter cells, at 4 µM, hits give high values.
In the case of `CC1CCc2c(c3ccccc3n2C(=O)CCl)C1` (stereo not given), the inhibition (in general, the relative decrease from the control value, in per cent) is 74.2% (active).

In the case of `CCC(=O)NC(=S)Nc1cccc(Cl)c1N1CCCC1`, the inhibition was 55.9% (active).

Regarding `CCOc1ccc(N2CC(C(=O)Nc3nnc(C4CCCCC4)s3)CC2=O)cc1` (stereo not given), the inhibition is -28.2%.

Consider `CCN1CCN(c2nc3ccccc3nc2C(C#N)C(=O)OC2CCCCC2)CC1` (stereo not given), for which the inhibition is 81.8% (active).

As to `CNC(=S)NCCc1ccc(OC)c(OC)c1`, the inhibition was 24.7%.

As for `CCOC(=O)C(C)n1nc(-c2ccccc2)c2ccccc2c1=O` (stereo not given), the inhibition is 36.3% (active).

Turning to `COCCN1CCN(C(=O)C2CCC(=O)N(Cc3ccccc3F)C2)CC1` (stereo not given), the inhibition was -13.9%.

Turning to `Cc1nc(-c2nc(-c3c(C(=O)NN)noc3C)cs2)cs1`, the inhibition was -35.9%.

Consider `Cc1cnc(C(=O)Nc2ccc(N3CCOCC3)cc2)cn1`, for which the inhibition is -18.5%.

In the case of `COCCn1c(Cc2ccccc2)nnc1SCC(=O)Nc1cc(C)on1`, the inhibition is -22.5%.

For the molecule `Cc1ccc(C(=O)N2CCN=C2SCc2ccc([N+](=O)[O-])cc2)cc1`, the inhibition is 35.5%.

As to `CC1CCc2sc3ncnc(N4CCN(C)CC4)c3c2C1` (stereo not given), the inhibition is 13.5%.

`CCOc1ccc2nc(SC3CC(=O)N(c4ccc(OC)cc4)C3=O)sc2c1` (stereo not given): the inhibition was 15.3%.

Turning to `O=C(NNC1=Nc2cccc3cccc1c23)c1ccc(Br)cc1`, the inhibition was 85.4% (active).

For the molecule `CCCCN=Cc1c(C)[nH]n(-c2ccccc2)c1=S`, the inhibition was 0.8%.

`Cc1cc(C)nc(SCC(=O)Nc2ncc(C(F)(F)F)cc2Cl)n1`: the inhibition was -28.9%.

Take `COc1ccccc1CNC(=O)c1ccccc1OC`: the inhibition is -29.5%.

For the molecule `CC(=O)c1c(C)n(-c2cccc(Cl)c2)c2ccc(O)cc12`, the inhibition is -4.6%.

Regarding `Cc1ccc2c(c1)N(CCCC(=O)NCCCN1CCCC1=O)C(=O)CO2`, the inhibition is -14.9%.

For `COc1cccc(CNC(=O)COc2ccc(C(=O)c3ccccc3)cc2)c1`, the inhibition is 4%.

As for `CCN1CCCC1CNC(=O)c1ccc(CS(=O)(=O)c2ccccc2C)o1` (stereo not given), the inhibition is 4.8%.

Regarding `O=C(CSc1nnc(Cn2nnc3ccccc32)o1)N(Cc1ccc(F)cc1)c1ccccc1`, the inhibition was 37.1%.

For `COc1ccccc1C(=O)NC(=S)Nc1ccc2[nH]c(=O)[nH]c2c1`, the inhibition was -36.5%.

Turning to `Cc1ccccc1C(=O)Nc1ccccc1`, the inhibition was -15.4%.

With `O=C1Nc2cc(Cl)c(Cl)cc2N(O)N1c1ccc(Cl)cc1`, the inhibition is 11.5%.

On to `CC(/C=C/c1ccccc1)=N\NC(=O)c1ccc(Br)cc1`, for which the inhibition was 43.7%.

For the molecule `Cc1coc2cc3oc(=O)c(CC(=O)N[C@@H](CC(C)C)C(=O)O)c(C)c3cc12`, the inhibition is -5.8%.

With `Nc1nc(=S)[nH]c2c1C1(CCCCC1)Cc1ccccc1-2`, the inhibition was -16.2%.

For the molecule `Cc1ccc(CNC(=O)Nc2ccc(OC(F)(F)F)cc2)n1C`, the inhibition was -21.3%.

Take `CC1CCCCC1NC(=S)Nc1ccc(Cl)cc1Cl` (stereo not given): the inhibition is 42.2% (active).

`O=C(O)Cn1cc(C(=O)C2CC2)c2ccccc21`: the inhibition was -13.5%.

Regarding `Cc1nnc(NC(=O)CSc2ccc(-c3ccc(Cl)cc3)nn2)s1`, the inhibition is -24.7%.

Regarding `CC1Cc2ccccc2N1c1ncnc2c1nnn2Cc1ccccc1` (stereo not given), the inhibition was -0.2%.

On to `COCc1cc(S(=O)c2ccc(Cl)cc2)nc(C)n1` (stereo not given), for which the inhibition is 84.6% (active).

Turning to `Cn1cnc2cc(NC(=O)COc3ccccc3)ccc21`, the inhibition was -63.1%.

With `CCOc1ccc(NC(=O)CCNS(=O)(=O)c2ccc3c(c2)oc(=O)n3C)cc1`, the inhibition was -14.8%.

As to `OCC[C@@H]1C[C@H](O)[C@@H](O)[C@]2(Cc3ccccc3CO2)O1`, the inhibition is 15%.

As for `Cc1ccc(OCC(=O)Nc2cccc(S(=O)(=O)NC3=NCCCCC3)c2)cc1C`, the inhibition was -93%.

For the molecule `CN1/C(=C/C(=O)CSc2ccccc2C(=O)O)C(C)(C)c2ccccc21`, the inhibition is 10.5%.

For the molecule `COCCN=c1scc(-c2ccc3c(c2)NC(=O)CO3)n1/N=C(\C)c1ccc(O)cc1`, the inhibition was -6.7%.

Consider `c1ccc(CCNc2ncnc3nc[nH]c23)cc1`, for which the inhibition was 16.7%.

Consider `CC(C)=CC(=O)Nc1c(C)cc(C)cc1Cl`, for which the inhibition is -18%.

Regarding `CC(C)c1cccc(C(C)C)c1NC(=O)Cn1c(=O)cnc2ccccc21`, the inhibition was -9.4%.

Regarding `N#C/C(=C(/O)c1ccc(F)cc1)c1nc2ccccc2s1`, the inhibition is 61.2% (active).

On to `NC(=O)c1cc2cc(Cl)ccc2oc1=Nc1cccc(C(F)(F)F)c1`, for which the inhibition is -9.4%.

With `C=CCc1cccc(/C=N/NC(=O)C(C)Nc2ccc(C)cc2)c1O` (stereo not given), the inhibition is 30.7%.

As for `CCC(=O)c1ccc(Oc2ccc(C(=O)c3ccc(C)cc3)cc2[N+](=O)[O-])cc1`, the inhibition was 40.1%.

On to `Cc1ccc(-c2nc(=S)c3c(n2CCN2CCOCC2)CC(C)(C)OC3)cc1`, for which the inhibition was -25.9%.

Consider `CN(C(=O)Nc1ccccc1)C1CCCc2ccccc21` (stereo not given), for which the inhibition was -3.4%.

On to `COc1ccc(C2C(C(=O)c3sc(C)nc3C)=C(O)C(=O)N2CCN(C)C)cc1` (stereo not given), for which the inhibition was -18.4%.

With `Cc1c(CCOC(=O)c2cc([N+](=O)[O-])cc([N+](=O)[O-])c2)sc[n+]1CC(=O)c1ccc(Br)cc1`, the inhibition was 49.3% (active).

As for `O=C(CCl)Nc1cccc(-c2cnc3ccccc3n2)c1`, the inhibition was 104% (active).

Consider `CCOC(=O)c1sc(N(Cc2ccccc2)C(=O)COC(=O)c2ccccc2O)nc1C`, for which the inhibition is -48%.

Turning to `NC(=O)C1CCN(C(=O)c2ccc3nc(N4CCCCC4)sc3c2)CC1`, the inhibition was -2.5%.

Turning to `COc1ccc2[nH]c3c(N4CCN(Cc5ccc6c(c5)OCO6)CC4)ncnc3c2c1`, the inhibition was 23.1%.

For `O=C(CSc1nnnn1-c1ccc2c(c1)OCCO2)Nc1nc2c(s1)CCCC2`, the inhibition is 58.5% (active).

For `O=C(NCCc1ccccc1)C1(S(=O)(=O)c2ccc(Cl)cc2)CC1`, the inhibition is 7.4%.

As for `COc1ccccc1/C=C/C(=O)c1ccccc1`, the inhibition is -6.9%.

As to `O=C(Nc1nnc(CSCc2ccc(F)cc2)s1)c1ccc([N+](=O)[O-])cc1`, the inhibition is 1.6%.

Regarding `O=C(c1cc(F)ccc1F)C1CCCN(C(=O)CCN2CCCCO2)C1` (stereo not given), the inhibition was -29.2%.

`S=C(N/N=C/c1ccc(Cl)cc1)N1CCOCC1`: the inhibition was 63.9% (active).

As for `CNC(=O)Nc1cccc(C(F)(F)F)c1`, the inhibition is -23%.

In the case of `CNC(=S)N/N=C/c1cn(Cc2ccc(C)cc2)c2ccccc12`, the inhibition was 70.4% (active).

Turning to `Nc1cccc(Nc2ncnc3ccccc23)c1`, the inhibition is 3%.

For the molecule `C#Cc1ccc([C@@H]2C=C(C(=O)N3CCN(Cc4ccc5c(c4)OCO5)CC3)O[C@H](OCCCCO)C2)cc1`, the inhibition was -5.3%.
